Experimental data taken from ChEMBL document CHEMBL1157539, “Thousands of chemical starting points for antimalarial lead identification” (Nature, 2010).

How the values were obtained:
Type in all cases: functional
[1] = test system: Plasmodium falciparum; experiment: GSK_TCMDC: Inhibition of Plasmodium falciparum 3D7 in whole red blood cells, using parasite LDH activity as an index of growth. Test compounds present at 2uM
[2] = test system: Plasmodium falciparum; experiment: GSK_TCMDC: Inhibition of Plasmodium falciparum Dd2 in whole red blood cells, using parasite LDH activity as an index of growth. Test compounds present at 2uM
[3] = test system: HepG2; experiment: GSK_TCMDC: Percent inhibition of human HepG2 cell line. Test compounds present at 10uM.

Compound	Inhibition [1] [%]	Inhibition [2] [%]	Inhibition [3] [%]
c1ccc2[nH]c(CN(Cc3nc4ccccc4[nH]3)Cc3nc4ccccc4[nH]3)nc2c1	81	86	39
COC(=O)CCCCOc1c(OC)cc(Cc2cnc(N)nc2N)cc1OC	93	0	0
Cc1ccc(CNC(=O)[C@H](Cc2ccccc2)Nc2cc(C)nc(NCCc3ccc(F)cc3)n2)cc1.O=C(O)C(F)(F)F	98	22	10
COc1ccc2ncc(F)c(CCN3CC(O)C(CNCc4ccc(F)cc4)C3)c2n1.Cl (stereo not drawn)	93	21	38
CCCCNCc1ccc(-c2nc(CN(CCCn3ccnc3)C(=O)Nc3ccc(CC)cc3)cs2)cc1.O=C(O)C(F)(F)F	100	56	21
COc1cccc(CC(=O)N2CCC(n3c(C)nc4ccc(C)cc43)CC2)c1	100	99	1
COc1ccc(C2C(C(=O)Nc3ccccc3)=C(C)Nc3c(C(=O)Nc4ccccc4)cnn32)cc1 (stereo not drawn)	85	66	13
O=C(Nc1ccc(-c2cccc(-c3nc4cc(F)ccc4[nH]3)c2)cc1)Nc1ccc(Cl)c(Cl)c1	99	24	68
CCCCN(CCCC)/C(=N/c1cccc(Cl)c1Cl)Nc1ccc(C#N)cc1O	89	69	4
Cc1cc(N2CCOCC2)nc2ccc(NC(=O)c3cccc([N+](=O)[O-])c3)cc12	97	37	0
Cc1ccc(C2(C)CN(CCCOc3cccc(-c4ccc(C(=O)NC(C)C)cc4)c3)CCO2)cc1 (stereo not drawn)	93	89	15
O=C(N[C@@H](Cc1ccccc1)C(=O)O)c1cc(-c2ccc(F)cc2)no1.O=C(N[C@@H](Cc1ccccc1)C(=O)O)c1conc1-c1ccc(F)cc1	96	49	0
C=CCn1c(Sc2ccc(C#N)c([N+](=O)[O-])c2)nnc1-c1ccc(Cl)cc1	97	85	13
Cl.Oc1ccc2c(CNCCc3ccccc3)c(O)ccc2c1CNCCc1ccccc1	99	100	24
C=C[C@H]1CN(CCCCCCC)CC[C@H]1CCN(C)c1ccnc2ccc(OC)cc12.O=C(O)C(=O)O	97	93	22
CCN1CCC(N(Cc2ccc(-c3ccc(C(F)(F)F)s3)cc2)C(=O)Cn2c(CCc3cccc(F)c3F)nc(=O)c3ccccc32)CC1.O=C(O)C(O)C(O)C(=O)O	93	95	47
CC(C)(C)c1ccc(-c2cc(C(=O)N[C@@H](CO)C(=O)O)on2)cc1.CC(C)(C)c1ccc(-c2nocc2C(=O)N[C@@H](CO)C(=O)O)cc1	87	0	1
CS(=O)(=O)CCNCc1cccc(-c2cc3c(Nc4ccc(OCc5cccc(F)c5)c(Cl)c4)ncnc3s2)c1.O=C(O)C(F)(F)F	100	97	5
COc1cc2nc(N3CCC(CNC(=O)c4cccc5cc[nH]c45)CC3)nc(N)c2cc1OC	98	24	33
CC(C)CNCc1ccc(-c2cccc(CN(CCCN3CCN(C)CC3)C(=O)/C=C/c3ccccc3)c2)cc1.O=C(O)C(F)(F)F	95	93	43
Cc1cccc(Cl)c1Nc1nnc(-c2cccc(C(=O)NC[C@@H]3CC[C@H]4C[C@@H]3C4(C)C)c2)o1	85	69	2

Compound	Inhibition [1] [%]	Inhibition [2] [%]	Inhibition [3] [%]
Cn1c2c(c3ccccc31)CN(CCC1(c3ccc(Cl)c(Cl)c3)CN(C(=O)c3ccccc3)CCO1)CC2 (stereo not drawn)	97	88	10
CCCc1cc(=O)[nH]c(-n2nc(C)cc2NC(=O)C(CC)c2ccccc2)n1 (stereo not drawn)	94	63	41
Cc1sc(NC(=O)Cc2cccc(C(F)(F)F)c2)nc1-c1cccc(Cl)c1	100	95	15
COc1ccc(Nc2nc(C)cc(NCc3ccc(-c4c(C)noc4C)cc3)n2)cc1	99	50	48
Cc1cc(=NN=Cc2ccccn2)c2cc(F)ccc2[nH]1	100	96	9
NC(=O)c1cc(-c2ccccc2)cc2c(C3CCC(NCc4ccccc4)C3)c[nH]c12 (stereo not drawn)	95	30	99
COc1ccc(Nc2ncc3c(-c4cccc(NC(=O)Cc5ccc(O)cc5)c4)c[nH]c3n2)cc1OC	100	99	48
O=C(Nc1ccc(-c2nc3ccccc3[nH]2)cc1)c1ccc(-c2cccc([N+](=O)[O-])c2)o1	100	97	47
Cc1cc(N2CCCC2)nc(Nc2ccc(NC(=O)Nc3ccccc3)cc2)n1	99	100	35
COc1ccc(Nc2nccc(N3CCC(NC(=O)c4cc5ccccc5s4)C3)n2)cc1 (stereo not drawn)	99	86	1
COc1ccccc1C1CCN(C2CCC(NC(=O)/C=C/c3ccc4c(c3)OC(F)(F)O4)CC2)CC1 (stereo not drawn)	98	31	52
Br.CC1(C)NC(N)=NC(=N)N1OCCSc1ccccc1	95	95	68
Cl.NC1=NC(Cc2ccccc2)N(c2ccc(Cl)cc2)C(N)=N1 (stereo not drawn)	93	4	21
CCCCCCCCCn1c(NCc2cc(Cl)ccc2O)nc2ccccc21	97	92	13
CC(Oc1cc(-n2cnc3ccc(NC(=O)CCN4CCCCC4)cc32)sc1C(N)=O)c1ccccc1Cl (stereo not drawn)	99	98	95
CCCC(CNCc1cccc(OCC)c1)CNc1cc(=O)c2ccccc2[nH]1 (stereo not drawn)	100	97	0
O=C1COC2(CN1CC1CCN(Cc3ccc(O)c(Cl)c3)C1)c1ccccc1-c1ccccc12.O=CO (stereo not drawn)	93	50	6
CN(C)CCOc1cc(NC(=O)Nc2cccc([N+](=O)[O-])c2)ccc1I	100	51	8
Cc1ccc(C2(CN3CCC(NC(=O)c4n[nH]cc4Cl)CC3)CCCCC2)cc1	97	96	0
CC(C)(C)C(=O)Nc1c(-c2cc(=O)oc3cc4c(cc23)CCC4)oc2ccccc12	100	100	0
COc1ccc2nccc([C@@H](O)CN3CCC(NCc4nc5cc(F)c(F)cc5[nH]4)CC3)c2c1.O=C(O)C(=O)O	96	36	12

Compound	Inhibition [1] [%]	Inhibition [2] [%]	Inhibition [3] [%]
O=C(c1ccccc1NN=C1C(=O)N(c2ccccc2)N=C1c1ccccc1)N1CCOCC1	97	2	0
COc1ccc2c(c1)[nH]c1c(/C=C/c3ccc([N+](=O)[O-])cc3)nccc12	100	63	4
Cc1[nH]cc(Br)c(=O)c1-c1ccc(Oc2ccc(OC(F)(F)F)cc2)cc1	96	92	22
N#Cc1ccc(-c2ccc(C(=O)NCCCCN3CCC(c4nc5ccccc5[nH]4)CC3)cc2)cc1	92	13	43
CC(=O)NC(c1cccs1)c1cc(Cl)c2cccnc2c1O (stereo not drawn)	94	93	65
Cc1cc(NC(=O)Nc2ccc3ccn(C)c3c2)c2ccccc2n1	100	69	11
Cc1nc(N/C=C/c2ccc(O)cc2)cc(N2CCCC2)n1	93	54	0
O=C(NCC1Cc2cc(Oc3ccccc3)ccc2O1)c1ccc([N+](=O)[O-])o1 (stereo not drawn)	88	81	83
Cn1ccc2c3c(N)nc(N)nc3ccc21	91	17	59
CCc1cc2c3c(N)nc(N)nc3ccc2n1C(CC)CC	96	12	71
O=C(COc1ccccc1)N(Cc1ccc(-c2ccc(CNC3Cc4ccccc4C3)cc2)cc1)C1CCNCC1.O=C(O)C(F)(F)F	100	8	26
O=C(Nc1ccc(F)c(C(F)(F)F)c1)NC1CCN(CCCCCNC(=O)C2CC2c2ccc(Cl)c(Cl)c2)CC1 (stereo not drawn)	100	16	96
O=S(=O)(c1cccc(Br)c1)N1CCCCC(c2ccc(C(F)(F)F)cc2)=N1	91	92	30
CCc1ccc(C2=Nn3c(nnc3-c3cccs3)SC2)cc1	93	20	9
CCc1cn(CCCOC)c2ccc(C(=O)N[C@@H](Cc3ccccc3)[C@H](O)CNCc3cccc(C(F)(F)F)c3)cc12	93	78	8
Cc1nc(-c2cccc3c(NC(=O)Nc4ccc5nccc(N6CCN(C)CC6)c5c4)cccc23)no1.Cl	100	84	0
N#Cc1cccc(NC(=O)Nc2cccc(OC3CCN(Cc4ccccc4)CC3)c2)c1.O=C(O)C(F)(F)F	100	48	5
CN1CCCc2ccc(NC(=O)C=Cc3ccc(-c4ccc(F)cc4F)o3)cc2C1.O=C(O)C(F)(F)F	98	20	8
Cc1nc(-c2ccc(-c3ccc(NC(=O)Nc4ccc(I)c(OCCN(C)C)c4)cc3)c(C)c2)no1.Cl	100	92	47
